Source: PubChem BioAssay AID1159580 (chemical genetic matrix, 2015)
The whole screen tested about 5,500 compounds, of which about 2,000 (36%) were called active. Not shown: some 18% with an inconclusive outcome. Rule as the data show it: active = normalized growth mostly below about 0.91 (no sharp cut-off); inconclusive = no clear call, values can overlap the other calls; inactive = mostly above about 0.92. The list shows a part of the results.

Assay: chemical genetic growth profiling, strain panel (AID 1159580);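 also: tested at 20 µM; growth read once vehicle control cultures reached saturation at 30 °C; 1 = growth at the plate median or of vehicle wells; lower values mean less growth of the strain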
Conditions: growth OD

Measured: normalized growth

CCC1(CC)C(=O)C=CNC1=O
inactive: S. cerevisiae deletion strains, locus YJR066W, strain TOR1, stronger effect = lower value 0.961 | S. cerevisiae deletion strains, locus YKL009W, strain mrt4, stronger effect = lower value 1 | S. cerevisiae deletion strains, locus YKL068W, stronger effect = lower value 1 | S. cerevisiae deletion strains, locus YKL085W, strain MDH1 (second series), stronger effect = lower value 1 | S. cerevisiae deletion strains, locus YKL085W, strain MDH1, stronger effect = lower value 1 | S. cerevisiae deletion strains, locus YKL160W, strain elf1, stronger effect = lower value 0.992 | S. cerevisiae deletion strains, locus YKL190W, strain CNB1, stronger effect = lower value 1 | S. cerevisiae deletion strains, locus YKR001C, strain vps1, stronger effect = lower value 0.983 | S. cerevisiae deletion strains, locus YKR026C, strain gcn3, stronger effect = lower value 0.97 | S. cerevisiae deletion strains, locus YKR091W, strain srl3, stronger effect = lower value 1 | S. cerevisiae deletion strains, locus YLL001W, strain dnm1, stronger effect = lower value 0.985 | S. cerevisiae deletion strains, locus YLL026W, stronger effect = lower value 0.99 | S. cerevisiae deletion strains, locus YLL041C, strain sdh2, stronger effect = lower value 0.985 | S. cerevisiae deletion strains, locus YLR027C, strain aat2, stronger effect = lower value 0.996 | S. cerevisiae deletion strains, locus YLR039C, strain RIC1, stronger effect = lower value 1.01 | S. cerevisiae deletion strains, locus YLR058C, strain SHM2, stronger effect = lower value 1.01 | S. cerevisiae deletion strains, locus YLR102C, strain apc9, stronger effect = lower value 1.01 | S. cerevisiae deletion strains, locus YLR113W, strain HOG1, stronger effect = lower value 0.988 | S. cerevisiae deletion strains, locus YLR221C, strain rsa3, stronger effect = lower value 1.01 | S. cerevisiae deletion strains, locus YLR258W, strain gsy2, stronger effect = lower value 1.01 | S. cerevisiae deletion strains, locus YLR262C, strain YPT6 (second series), stronger effect = lower value 1.02 | S. cerevisiae deletion strains, locus YLR262C, strain YPT6, stronger effect = lower value 1.01 | S. cerevisiae deletion strains, locus YLR268W, strain sec22, stronger effect = lower value 1.01 | S. cerevisiae deletion strains, locus YLR320W, strain mms22, stronger effect = lower value 1.02 | S. cerevisiae deletion strains, locus YLR330W, strain CHS5, stronger effect = lower value 1.01 | S. cerevisiae deletion strains, locus YLR342W, strain FKS1 (second series), stronger effect = lower value 1.06 | S. cerevisiae deletion strains, locus YLR342W, strain FKS1, stronger effect = lower value 1.01 | S. cerevisiae deletion strains, locus YLR357W, strain rsc2, stronger effect = lower value 1 | S. cerevisiae deletion strains, locus YLR370C, strain arc18, stronger effect = lower value 0.997 | S. cerevisiae deletion strains, locus YLR371W, strain rom2, stronger effect = lower value 1.01 | S. cerevisiae deletion strains, locus YLR384C, strain iki3, stronger effect = lower value 0.995 | S. cerevisiae deletion strains, locus YLR418C, strain cdc73, stronger effect = lower value 1.02 | S. cerevisiae deletion strains, locus YML016C, strain PPZ1, stronger effect = lower value 1 | S. cerevisiae deletion strains, locus YML032C, strain rad52, stronger effect = lower value 0.997 | S. cerevisiae deletion strains, locus YML120C, strain ndi1, stronger effect = lower value 0.994 | S. cerevisiae deletion strains, locus YML124C, strain tub3, stronger effect = lower value 1.01 | S. cerevisiae deletion strains, locus YMR058W, strain fet3, stronger effect = lower value 0.989 | S. cerevisiae deletion strains, locus YMR078C, strain ctf18, stronger effect = lower value 1.01 | S. cerevisiae deletion strains, locus YMR125W, strain sto1, stronger effect = lower value 0.973 | S. cerevisiae deletion strains, locus YMR129W, stronger effect = lower value 0.991 | S. cerevisiae deletion strains, locus YMR205C, strain PFK2, stronger effect = lower value 1.05 | S. cerevisiae deletion strains, locus YMR223W, strain ubp8, stronger effect = lower value 1.02 | S. cerevisiae deletion strains, locus YMR231W, strain pep5, stronger effect = lower value 0.998 | S. cerevisiae deletion strains, locus YMR263W, strain SAP30, stronger effect = lower value 0.995 | S. cerevisiae deletion strains, locus YMR307W, strain GAS1, stronger effect = lower value 1.01 | S. cerevisiae deletion strains, locus YNL067W, strain RPL9B, stronger effect = lower value 0.981 | S. cerevisiae deletion strains, locus YNL071W, strain lat1, stronger effect = lower value 0.994 | S. cerevisiae deletion strains, locus YNL128W, strain TEP1, stronger effect = lower value 1.03 | S. cerevisiae deletion strains, locus YNL183C, strain NPR1, stronger effect = lower value 0.958 | S. cerevisiae deletion strains, locus YNL209W, strain ssb2, stronger effect = lower value 1 | S. cerevisiae deletion strains, locus YNL233W, strain BNI4, stronger effect = lower value 0.978 | S. cerevisiae deletion strains, locus YNL248C, strain rpa49, stronger effect = lower value 0.96 | S. cerevisiae deletion strains, locus YNL250W, strain rad50, stronger effect = lower value 1.02 | S. cerevisiae deletion strains, locus YNL271C, strain bni1, stronger effect = lower value 1.01 | S. cerevisiae deletion strains, locus YNL298W, strain CLA4, stronger effect = lower value 1 | S. cerevisiae deletion strains, locus YNL307C, strain MCK1, stronger effect = lower value 1.02 | S. cerevisiae deletion strains, locus YNL322C, strain KRE1 (second series), stronger effect = lower value 0.992 | S. cerevisiae deletion strains, locus YNL322C, strain KRE1, stronger effect = lower value 0.999 | S. cerevisiae deletion strains, locus YNR049C, strain mso1, stronger effect = lower value 0.994 | S. cerevisiae deletion strains, locus YNR052C, strain pop2, stronger effect = lower value 1.01 | S. cerevisiae deletion strains, locus YOL006C, strain TOP1, stronger effect = lower value 0.966 | S. cerevisiae deletion strains, locus YOL012C, strain htz1 0.962 | S. cerevisiae deletion strains, locus YOL147C, strain pex11, stronger effect = lower value 1.01 | S. cerevisiae deletion strains, locus YOR001W, strain rrp6, stronger effect = lower value 0.971 | S. cerevisiae deletion strains, locus YOR061W, strain CKA2, stronger effect = lower value 1.01 | S. cerevisiae deletion strains, locus YOR069W, strain VPS5, stronger effect = lower value 1.01 | S. cerevisiae deletion strains, locus YOR070C, strain gyp1, stronger effect = lower value 1 | S. cerevisiae deletion strains, locus YOR080W, strain dia2, stronger effect = lower value 0.999 | S. cerevisiae deletion strains, locus YOR083W, strain WHI5, stronger effect = lower value 0.984 | S. cerevisiae deletion strains, locus YOR106W, strain vam3, stronger effect = lower value 1.01 | S. cerevisiae deletion strains, locus YOR136W, strain idh2, stronger effect = lower value 0.994 | S. cerevisiae deletion strains, locus YOR144C, strain elg1, stronger effect = lower value 1 | S. cerevisiae deletion strains, locus YOR184W, strain ser1, stronger effect = lower value 1.02 | S. cerevisiae deletion strains, locus YOR231W, strain MKK1, stronger effect = lower value 0.98 | S. cerevisiae deletion strains, locus YOR265W, strain rbl2, stronger effect = lower value 0.996 | S. cerevisiae deletion strains, locus YOR270C, strain vph1, stronger effect = lower value 0.994 | S. cerevisiae deletion strains, locus YOR290C, strain snf2, stronger effect = lower value 0.965 | S. cerevisiae deletion strains, locus YOR316C, strain cot1, stronger effect = lower value 1.01 | S. cerevisiae deletion strains, locus YPL051W, strain arl3, stronger effect = lower value 0.985 | S. cerevisiae deletion strains, locus YPL078C, strain atp4, stronger effect = lower value 0.968 | S. cerevisiae deletion strains, locus YPL106C, strain sse1, stronger effect = lower value 1 | S. cerevisiae deletion strains, locus YPL240C, strain hsp82, stronger effect = lower value 1.02 | S. cerevisiae deletion strains, locus YPL256C, strain CLN2, stronger effect = lower value 1.01 | S. cerevisiae deletion strains, locus YPR119W, strain clb2, stronger effect = lower value 1 | S. cerevisiae deletion strains, locus YPR141C, strain kar3, stronger effect = lower value 1 | S. cerevisiae deletion strains, locus YPR163C, strain tif3, stronger effect = lower value 1.01 | S. cerevisiae deletion strains, locus YPR167C, strain met16, stronger effect = lower value 1.01 | S. cerevisiae deletion strains, strain wtn01, stronger effect = lower value 1.02 | S. cerevisiae strains, strain wild type, stronger effect = lower value 0.996
